In all, about 300,000 compounds went through this assay and about 37,000 (12%) were called active. The sample holds actives, similar compounds and a random draw of the others, so the mix is not that of the screen. Cut-off read from the data, not from the text of the source: active = max response mostly above about 13% (no sharp cut-off); inactive = mostly below about 14%.

This test can be described thus: Cycloheximide Counterscreen for Small Molecule Inhibitors of Shiga Toxin. Note: read at 38.3 µM for the half of the compounds with a filed dose; 0% is about no effect. The conditions noted are these: cell reporter, cycloheximide protein synthesis inhibition counterscreen; stronger effect = higher value. A general note: A counterscreen serves to expose hits that act by an unwanted route or on another target.
Regarding `Cn1c(=O)c2c(SCC(=O)NCC3CCCO3)nc(CC(C)(C)C)nc2n(C)c1=O` (stereo not given), the max response was 0.724% (inactive). Turning to `COc1ccc(S(=O)(=O)N2CCCCCC2)cc1C(=O)OCC(=O)Nc1cc(C)on1`, the max response is -1.32% (inactive). With `Cc1nc(-c2ccccc2)sc1-c1nnc(C2CC2)o1` the figure was 38.7% (active). As to `CC(C)(C)c1cc(C(=O)NN)n(Cc2ccc(Cl)cc2Cl)n1`, the max response was -2.75% (inactive).

Regarding `COc1ccc(C(=O)NNC(=S)NC(=O)c2ccccc2[N+](=O)[O-])cc1`, the max response is 2.1% (inactive).

On to `N#Cc1ccsc1NC(=O)CN1CCN(S(=O)(=O)c2cc(Cl)ccc2Cl)CC1`, for which the max response is -2.08% (inactive). For `COCCCn1c(-c2cccs2)nc2nc3ccccc3nc21` the value was 8.97% (inactive); for `COC(=O)C1(CCSC)NC(c2ccc(OC)cc2OC)C2C(=O)N(c3cccc(C(C)=O)c3)C(=O)C21` (stereo not given), -3.66% (inactive); for `O=C(Cn1nc(CNc2ccc(Cl)cc2)[n+]2c1CCCCC2)c1ccc(Cl)cc1`, 11% (inactive). For the compound `CCn1nccc1C(=O)Nc1ccc(Cl)c(Cl)c1`, the max response is 35.7% (active). With `COc1ccc(-c2csc(NC(=O)COC(=O)Cc3ccc(Cl)cc3Cl)n2)cc1`, the max response is 45.1% (active). Consider `O=C(NCc1cccnc1)c1ccccc1NC(=O)c1c(F)cccc1F`, for which the max response is 7.34% (inactive). With `COc1cc2c(cc1OC)CN(C(=O)c1cc(S(=O)(=O)N3CCCCC3)ccc1Cl)CC2` the figure was 11.1% (inactive); with `O=[N+]([O-])c1ccc2c(c1)Nc1nc3ccccc3nc1N2`, 22.7% (active); with `Nc1c(NCCc2ccccc2)c2ccccc2oc1=O`, 23.7% (active). For `OC(c1nc2ccccc2[nH]1)C(O)C(O)C(O)c1nc2ccccc2[nH]1` (stereo not given), the max response is -2.45% (inactive). With `CCC(=O)Nc1sc(C(=O)Nc2ccccc2)c(C)c1C(=O)OC` the figure was 6.77% (inactive); with `OCCN(Cc1ccccc1)Cc1ccc(Cl)cc1`, -2.21% (inactive). In the case of `C=C(C)C(=O)O[C@H]1C/C(C)=C\C(=O)/C=C(\C)[C@H](O)[C@@H]2OC(=O)C(=C)[C@@H]21`, the max response is 41.8% (active). For `Cc1ccc(OCCCC(=O)NC(C)c2ccccc2)c(C)c1` (stereo not given) the value was 6.31% (inactive). As for `Cc1ccc(O)c(/C=N/NC(=O)COc2ccc3c(C)cc(=O)oc3c2)c1`, the max response was -8.1% (inactive).

With `Cc1cccc2[nH]c(CN(C)C(=O)C3CCC(=O)N(CCc4ccccc4)C3)nc12` (stereo not given), the max response is -2.09% (inactive). With `COC(=O)CCSc1cc([N+](=O)[O-])cc2c1c(C1OCCS1)nn2-c1ccccc1` (stereo not given) the figure was -3.43% (inactive); with `Cc1ccc(S(=O)(=O)N(CC(O)CN2C(=O)NC(C)(C)C2=O)c2cccc([N+](=O)[O-])c2)cc1` (stereo not given), -3.67% (inactive); with `CCC(C)NC(=O)c1cc(Cl)ccc1OC` (stereo not given), 5.03% (inactive). Turning to `COc1ccc(-c2nnc(SCC(=O)c3cccs3)o2)c(OC)c1`, the max response is 51.4% (active). With `Cn1ncc(N2CCN(S(=O)(=O)c3ccc(Br)cc3)CC2)c(Cl)c1=O` the figure was -6.65% (inactive). As to `Cc1cccc(CNS(=O)(=O)c2ccc(-c3cnc(C4CC4)o3)cc2)c1`, the max response was 18.8% (inactive). In the case of `COc1ccc(CN(C)Cc2nc3cc(OC)c(OC)cc3c(=O)[nH]2)c(OC)c1`, the max response is -2.17% (inactive). With `CSc1ccc(/C=N/N2CCN(Cc3ccccc3Cl)CC2)cc1` the figure was 16.6% (active); with `Cc1cccc(NC(=O)CSc2nc3[nH]ncc3c(=O)[nH]2)c1`, 6.25% (inactive). For `CCCN(CCC)C(=O)C1c2ccccc2Oc2ccccc21` the value was 3.35% (inactive); for `O=C(NCc1ccccn1)[C@]1(C(F)(F)F)C[C@H](CCc2ccccc2)CCCO1`, -4.95% (inactive); for `Cc1cc(C)nc(NS(=O)(=O)c2ccc(N/C=C\C(=O)c3cccs3)cc2)n1`, 36.2% (active).

Take `COCCCNC(=S)NC(=O)c1ccc([N+](=O)[O-])cc1`: the max response is 27.5% (active). For `N/C(=N\OC(=O)Nc1ccc(Cl)c(Cl)c1)c1ncc(C(F)(F)F)cc1Cl` the value was -4.62% (inactive).

Regarding `Cc1noc(NS(=O)(=O)c2ccc(NC(=O)C34CCC(CC3)C4)cc2)c1C`, the max response is -1.3% (inactive). For `CC(C)(C)C1CCc2c(sc3nc(SCC(N)=O)nc(N)c23)C1` (stereo not given) the value was 28.1% (active); for `COCCCNC(=S)N1CCN(c2nc(-c3cccc(OC)c3)cs2)CC1`, 9.62% (inactive). As for `N#C/C(=C1\CCCN1)c1nc(-c2ccccc2)cs1`, the max response is 23% (active). For `CCOc1ccc(S(=O)(=O)N2CCC(C(=O)NCc3ccccn3)CC2)cc1Cl` the value was -1.51% (inactive); for `O=C(NNC(=O)c1ccc(Cl)cc1Cl)c1cccs1`, 47.6% (active). With `O=C(c1ccco1)N1CCN(C(=O)c2ccc(COc3ccc(F)cc3)o2)CC1` the figure was -1.31% (inactive); with `CCOC(=O)/C(=N\Nc1ccccc1[N+](=O)[O-])c1csc(Nc2ccccc2)n1`, 11.6% (inactive).

In the case of `CCNC(=O)CC1C(=O)N(c2ccc(OC)cc2)C(=O)N1CCOC` (stereo not given), the max response is -2.06% (inactive). For `O=C(CCC(=O)N/N=C/c1ccc(Br)o1)N/N=C/c1ccc(Br)o1` the value was -1.8% (inactive); for `COc1ccc2c(c1)c(=O)c(C(=O)c1ccc(Cl)cc1)cn2CC(=O)Nc1ccc(F)cc1`, -2.23% (inactive).

Consider `CCOc1cc(C2/C(=C(/O)c3ccc(S(=O)(=O)N4CCCCC4)cc3)C(=O)C(=O)N2CCOC)ccc1O` (stereo not given), for which the max response was -6.09% (inactive).

As for `COc1ccc(-c2c(C)cc3oc(=O)cc(-c4ccccc4)c3c2C)cc1C=O`, the max response was 19.9% (inactive). For `CCOCCc1nn2c(=O)cc(CSCC(=O)Nc3cccc(C)c3C)nc2s1` the value was -4.2% (inactive); for `O=C(O)C1CC=CCC1C(=O)Nc1ccccc1C(=O)N1CCN(c2ccccc2)CC1` (stereo not given), -3.82% (inactive); for `Fc1ccccc1CCNc1nnnn1-c1ccccc1`, 0.858% (inactive).

With `COc1ccc(C[C@H]2CN3C(=NC[C@H]3C)N2CCNC(=O)CCC2CCCCC2)cc1`, the max response was 5.31% (inactive). With `COc1ccc(-n2ncc3c2CC(C)(C)CC3NC(=O)CCc2c(C)nn(C)c2C)cc1` (stereo not given), the max response was 0.573% (inactive). For `Cc1ccc2nc(C)c3c(c2c1)N(c1ccccc1)CC3` the value was -1.78% (inactive). With `Cc1cc(NC(=O)CSc2nc(=O)cc(N)n2-c2ccc(F)cc2)no1` the figure was -1.93% (inactive); with `CC1=NN(c2ccccc2)C(=O)C1C(=O)c1ccc([N+](=O)[O-])cc1` (stereo not given), 20.6% (inactive). For `COc1ccc(/C=C2\SC(=S)N(CCC(=O)Nc3ccccn3)C2=O)cc1OC` the value was -7.17% (inactive); for `Cc1nnc(SC(C)C(=O)Nc2ccc(S(=O)(=O)NC3CCCCC3)cc2)s1` (stereo not given), -4.95% (inactive).

As for `Oc1ccc(-n2nnnc2SCc2c(F)cccc2Cl)cc1`, the max response was -2.8% (inactive).

For the compound `COc1ccc(-n2cnc3cc(NCc4ccco4)ccc32)cc1`, the max response is 20.3% (inactive). With `CSc1nnc(C2CCCN(CC(=O)Nc3ccccc3N3CCOCC3)C2)n1C(C)C` (stereo not given) the figure was -6.84% (inactive). With `Cc1ccc(CS(=O)(=O)c2ncc(Cl)c(C(=O)Nc3nnc(C)s3)n2)cc1` the figure was 66% (active); with `Cc1ccccc1C(=O)N1CCC(C(=O)Nc2ccc(S(=O)(=O)N(C)C(C)C)cc2)CC1`, 4.98% (inactive). For `COc1ccc(C2Nc3ccccc3C(=O)N2c2ccc(F)cc2)cc1Cn1nnc2ccccc21` (stereo not given) the value was 2.31% (inactive); for `COc1cccc(C(O)Cc2nc3ccccc3n2C)c1OC` (stereo not given), 20.6% (active); for `CCCOC(=O)c1cc2ccccc2oc1=O`, 11.4% (inactive).

Consider `Cn1nc(-c2ccccc2)c2cc([N+](=O)[O-])ccc21`, for which the max response is 1.38% (inactive).

On to `CC1CCC(N2CC(=O)N(Cc3ccc4c(c3)OCO4)C(c3ccc(F)cc3)C2=O)CC1` (stereo not given), for which the max response was -2.2% (inactive). With `O=C(CN1C(=O)c2ccccc2C1=O)NCc1ccc(C(=O)O)cc1` the figure was -4.14% (inactive); with `O=C1c2ccccc2NC(c2ccc(-c3cccc(Cl)c3)o2)N1O` (stereo not given), 38.7% (active); with `COc1cccc(N(CC(=O)Nc2cccc(N(C)S(C)(=O)=O)c2)S(C)(=O)=O)c1`, -2.16% (inactive). With `Cc1ccc(S(=O)(=O)N2CCCC(C(=O)N3CCN(C)CC3)C2)cc1` (stereo not given) the figure was 6.16% (inactive); with `Cn1cccc1C(=O)NC(=O)COC(=O)Cc1coc2ccc3ccccc3c12`, 4.33% (inactive).

Consider `CC(=O)N1CCOc2ccc(S(=O)(=O)N3CCC(C(=O)Nc4ccccc4F)CC3)cc21`, for which the max response was -0.955% (inactive).

As to `CC1(C)NC(=O)N(CCCCSc2ccc(Cl)cc2)C1=O`, the max response is 6.3% (inactive). For `CCC1C=C(c2ccccc2)C=CN=C1N(CC)CC` (stereo not given) the value was -0.252% (inactive).

Turning to `O=C(CNC(=O)[C@@H]1Cc2ccccc2CN1)NC1CCCCC1`, the max response is 1.46% (inactive). With `Cc1cc(C)cc(C(=O)NC(CC(N)=O)c2ccc(N3CCC(N4CCCCC4)CC3)c([N+](=O)[O-])c2)c1` (stereo not given) the figure was -1.84% (inactive); with `CCn1c(SCC(=O)N/N=C/c2ccncc2)nc2ccccc21`, -1.38% (inactive); with `COc1ccc(C(=O)COC(=O)c2nn(C)c(=O)c3ccccc23)c(OC)c1`, 4.36% (inactive). Regarding `COC(=O)Cc1[nH]n(-c2nc3ccccc3s2)c(=O)c1C(C)=Nc1ccc(OC)cc1`, the max response was 38.2% (active). With `COc1cccc(C(=O)CC(=O)C(=O)Nc2ccc([N+](=O)[O-])cc2C)c1` the figure was -0.608% (inactive).

Take `COc1cc(/C=C/C(=O)N2CCc3ccccc3C2)cc(OC)c1OC`: the max response is 0.558% (inactive). Turning to `Nc1ccccc1Sc1ccc(C(F)(F)F)cc1[N+](=O)[O-]`, the max response was -0.845% (inactive).

Consider `Cc1cccc(NC(=O)N(Cc2cc3cc(C)cc(C)c3[nH]c2=O)CC2COCCO2)c1` (stereo not given), for which the max response is -3.44% (inactive). Take `CCOCC(=O)NCc1ccc2c(c1)cc(C)n2C`: the max response was 0.782% (inactive). With `CC1CCCC(C)N1/N=C/c1ccccc1OC(F)F` (stereo not given) the figure was 7.52% (inactive).

`Cc1ccc(C)c(S(=O)(=O)N2CCCOC2CNC(=O)C(=O)NC2CCCCC2)c1` (stereo not given): the max response is 7.6% (inactive). Take `O=C(COC(=O)c1ccc(O)cc1)Nc1nccs1`: the max response was 9.78% (active).

As for `COc1cc(C(=O)OC2CCOC2=O)c([N+](=O)[O-])cc1OC` (stereo not given), the max response is -5.93% (inactive). With `CCCC1=Nc2cc(C(=O)NCCN3CCCC3)ccc2Sc2ccccc21` the figure was -5.31% (inactive); with `O=C(Nc1cccc(-c2nc3ncccc3o2)c1)c1ccco1`, 29.9% (active). With `COc1ccc(CCC(=O)OCC(=O)Nc2ccc(C)c(S(=O)(=O)N(C)C)c2)cc1`, the max response is -1.02% (inactive).

`CN(C)S(=O)(=O)c1cccc(C(=O)OCC(=O)N2CCCC2=O)c1`: the max response is -2.94% (inactive).

(Values after PubChem BioAssay AID2314 (National Center for Advancing Translational Sciences (NCATS), 2010).)
